Most compounds without a hit are left out; they make up all but 5.4% or so of the library.
PP1 counter – blocks human PP1-alpha phosphatase, a PP5 counter-screen | purified PP1alpha, OMFP fluorescence | inhibition, % at 6.7 µM | 320,000 tested, 0.9% active;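 active = inhibition above the mean inhibition of all tested compounds plus 3 SD, computed separately for each screening campaign, cut at about 15% in these data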
Target sequence (P62136 whole entry, looked up): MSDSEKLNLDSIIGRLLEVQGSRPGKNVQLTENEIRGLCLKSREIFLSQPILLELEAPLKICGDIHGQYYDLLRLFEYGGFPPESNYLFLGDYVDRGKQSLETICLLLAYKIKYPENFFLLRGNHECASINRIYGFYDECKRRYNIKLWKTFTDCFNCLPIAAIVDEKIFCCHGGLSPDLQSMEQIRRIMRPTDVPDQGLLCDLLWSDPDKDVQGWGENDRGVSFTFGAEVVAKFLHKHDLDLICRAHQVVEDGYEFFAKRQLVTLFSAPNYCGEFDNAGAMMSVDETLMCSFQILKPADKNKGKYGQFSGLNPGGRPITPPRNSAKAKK
Calb FLC – affects C. albicans growth with fluconazole; C. albicans CaCi-2 (fluconazole-resistant clinical isolate) + fluconazole, Alamar Blue growth, 48 h; growth inhibition, % (test concentration not listed); 300,000 tested, 0.57% active; AID 1979;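 active = growth inhibition above about 58% in most replicates, limit read from the data, passing the limit was not always enough; inconclusive = exactly half the replicates above a set limit; inactive = most replicates below a set limit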;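 note: all wells also contain fluconazole at 8 µg/ml as a sub-toxic cotreatment; 0% = median of DMSO wells and 100% = median of geldanamycin control wells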
CSC inhib – cancer stem cell inhibition | AID 2717 | inhibition, % at 7.5 µM | cancer stem cell-like cells viability, luminescence | 300,000 tested, 1.1% active; in the data active = inhibition above about 75%; inconclusive = no clear call, values can overlap the other calls; tested in HMLE shEcad cells
ALR inh – inhibitors of human sulfhydryl oxidase ALR; inhibition, % (concentration not given with the values); 290,000 tested, 3.8% active; AID 485317; purified ALR, DTT oxidation, H2O2 HRP-luminol luminescence; P55789;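 active = mean replicate inhibition above about 79%, with every replicate also reaching it, limit read from the data; inconclusive = only one of the two criteria met; inactive = mean below limit and not every replicate reaching it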
PP5 primary – inhibitors of human protein phosphatase 5 (PP5) | inhibition, % at 6.7 µM | purified PP5c, OMFP substrate fluorescence | AID 1987 | P53041 | 320,000 tested, 0.18% active;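 active = inhibition above the campaign's mean inhibition across all tested compounds plus 3 SD, cut at about 9.5% in these data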;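 note: 0% = DMSO only and 100% = 100 µM cantharidin control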
An asterisk follows results filed as active; ? = inconclusive; . = no result shown.

SMILES | PP1 counter | Calb FLC | CSC inhib | ALR inh | PP5 primary
CCc1nnc(NC(=O)CSc2nnc(CNc3cccc(C)c3)n2-c2ccccc2)s1 | 10 | 116* | -4 | . | 1
CCOC(=O)c1cc(NCc2cccs2)ccc1N1CCOCC1 | -2 | -33 | -9 | 99* | 1
CC(C)(C)c1cc(NC(=O)CCl)n(-c2ccccc2)n1 | 1 | -8 | 15 | . | 0
Cc1ccc(N(CC(=O)NC(C)(C)C)C(=O)CNC(=O)c2cccs2)cc1 | -8 | 27 | -3 | 4 | 3
C/C(=N\N(Cc1ccccc1)c1ccccc1)c1ccncc1 | 10 | -31 | -4 | 99* | 1
CC(=O)c1ccc(NC(=S)NNC(=O)NC2CCCCC2)cc1 | 1 | ? | -16 | 94* | -3
CC1(C)Cc2ccccc2-c2nnc(SCC(=O)N3CCN(c4ccccc4)CC3)n21 | -3 | -2 | 48 | 97* | 3
CN1C(=O)C(CC(=O)O)S/C1=N\N=C\c1ccc(O)cc1O (centres undefined) | -5 | 3 | -13 | 85* | -2
O=C(NC1CCCCC1)C(c1ccc2ncccc2c1)N(Cc1ccc2c(c1)OCO2)C(=O)c1ccc2c(c1)OCCO2 (centres undefined) | 2 | 6 | 14 | -12 | 1
CCC/C(=C1/c2ccccc2C(=O)N1c1ccccc1)c1ccc(O[C@@H]2CCCCO2)cc1 | . | . | 56 | -1 | .
Cc1ccc(O)c(N=NC2=C(O)CC(C)(C)CC2=O)c1 | 0 | 85* | 26 | 11 | 1
O=[N+]([O-])c1ccc(-c2ccc(/C=N/O)o2)cc1 | -2 | -21 | -14 | 58 | -1
Cc1c(Cc2ccccc2)c(=O)oc2cc(OCc3nn[nH]n3)ccc12 | 3 | 32 | -2 | 98* | 0
O=C(Nc1ccc(Nc2ccccc2)cc1)c1ccc(Br)o1 | 0 | -1 | . | 99* | 5
Clc1ccc(-n2ncc3c(N4CCCCCC4)ncnc32)cc1 | -2 | -2 | 59 | -4 | 1
Cc1ccc(NC(=S)NCc2ccc3[nH]c4c(c3c2)CCCC4)cc1 | 1 | -9 | . | -3 | 7
Nc1ccc(OC(=O)Nc2ccc(O)cc2)cc1 | 1 | 10 | 4 | 99* | 3
Nc1ccccc1Nc1c(F)c(F)nc(F)c1Cl | 1 | -14 | 5 | 98* | 1
On1ccccc1=S | -2 | . | 1 | 92* | -2
CCOc1cccc2cc(-c3csc(NC(=O)CCC(=O)NCCN4CCCCC4C)n3)c(=O)oc12 (centres undefined) | 0 | 1 | 6 | 99* | 1
COc1ccc(C[C@H]2CN3C(=NC[C@@H]3Cc3ccccc3)N2CCNC(=O)CCC2CCCCC2)cc1 | 7 | 56 | 128* | -25 | 1
CC(=O)Nc1ccc(NC(=O)CSc2ccc(-c3ccco3)nn2)cc1 | -2 | -6 | -4 | 96* | 5
N#Cc1ccccc1NC(=O)CSC1=Nc2ccccc2C2CC=NN12 (centres undefined) | -3 | 33 | 10 | -9 | 0
Cc1cc(C)n2c(SCC(=O)Nc3ccccc3)nnc2n1 | 0 | 2 | 0 | -7 | 1
Cc1ccc(C2(C)NC(=O)N(CC(=O)Nc3ccc(S(=O)(=O)Nc4nccs4)cc3)C2=O)cc1 (centres undefined) | -5 | 2 | -7 | 96* | -1
SMILES | PP1 counter | Calb FLC | CSC inhib | ALR inh | PP5 primary
O=C(CSc1nnc2ccccn12)c1ccc(Cl)cc1 | 0 | 29 | -5 | 85* | -1
COc1ccc(S(=O)(=O)Nc2ccc(N(C)C(C)=O)cc2)cc1 | -2 | -18 | 9 | -2 | 0
NC(=O)c1nnsc1Sc1c(C(N)=O)nnn1-c1cccc(N)c1 | 9 | -6 | . | -15 | 0
O=C(/C=C/c1ccccc1)NC(=S)NNS(=O)(=O)c1ccccc1 | -2 | 6 | 7 | . | 0
Cn1c2ccccc2c2cc(C(=O)NNC(=O)CCl)sc21 | 0 | 6 | 16 | 35 | -3
Cc1ccc(CCC(=O)Nc2ccc(N(C)C)cc2)o1 | -1 | -6 | -11 | 99* | -2
COc1ccc([N+](=O)[O-])cc1NC(=O)CS(=O)(=O)c1ccc(C)cc1 | -1 | -1 | . | . | -1
O=C(Nc1ccccc1N1CCOCC1)c1cccc(F)c1 | -4 | 7 | 13 | 96* | -1
O=Cc1cc2ccccc2nc1SCc1ccc(Cl)cc1 | -1 | -5 | 88* | -1 | 2
CCOC(=O)CSc1ccc(C(=O)NCCN2CCOCC2)cc1[N+](=O)[O-] | -5 | -1 | -3 | 3 | 2
COC(=O)c1sccc1-n1cc(C#N)c(=O)n(C)c1=O | -3 | -22 | -10 | -3 | 1

Screening results from PubChem.
